Anthrax LF prot = anthrax lethal factor protease inhibition; P15917; multiplex microsphere protease cleavage assay, LF; inhibition, % at 10 µM; 360,000 compounds, 0.12% hits; AID 588501
Autofluor counter = counter-screen for toxin protease inhibitors: compound fluorescence; 360,000 compounds, 3.1% hits; fluorescence intensity (no concentration beside the values); compound autofluorescence counterscreen, microsphere flow cytometry; hits give high values; in the data active = fluorescence intensity above about 16000; inconclusive = no clear call, values can overlap the other calls
BoNT-F LC inh = BoNT F light chain protease inhibition; Multiplex microsphere protease cleavage assay, flow cytometry; inhibition, % at 10 µM; 360,000 compounds, 0.22% hits; in the data active = inhibition above about 35%, passing the limit was not always enough; inconclusive = no clear call, values can overlap the other calls
BoNT A protease = inhibitors of Botulinum neurotoxin A light chain protease | multiplex microsphere protease substrate cleavage, flow cytometry | 360,000 compounds, 0.17% hits | inhibition, % at 10 µM
Large screens that a line does not name were inactive. This is a sample that favours compounds with a hit; in the whole collection about 3.5% have one here. Rule as the data show it, unless noted: active = inhibition above about 30%; inconclusive = no clear call, values can overlap the other calls; inactive = below that.

Clc1ccc(Nc2nc3ccccc3n3nnnc23)cc1	Autofluor counter 20275
CCCCN1C(=O)C(CC(=O)NC2CC2)CC(C(=O)N(CC)CC)=C1C (configuration not stated)	none
COc1ccccc1NC(=O)CSc1nc2c(oc3ccccc32)c(=O)n1C	none
COc1ccccc1-n1c(C)nnc1SCC(N)=O	Autofluor counter 22827
O=C(c1ccccc1Br)N1CCCC(c2nc(-c3cccs3)no2)C1 (configuration not stated)	none
COc1nc(N(C#N)CC(N)=O)nc(N2CCCC2)n1	Autofluor counter 20491
Cc1ccc(S(=O)(=O)N(CC(=O)Nc2cccc([N+](=O)[O-])c2)C(=O)N2CCN(C)CC2)cc1	Autofluor counter 16418
CC(C)OC(=O)CC(=O)CSc1nc2c(c(-c3cccs3)c1C#N)CCC2	BoNT A protease 30
NS(=O)(=O)c1ccc(N/N=C/c2ccccc2C(=O)O)c([N+](=O)[O-])c1	none
Cc1ccc(C(=O)Nc2nc(C(N)Cc3ccc(C(F)(F)F)cc3)cs2)cc1 (configuration not stated)	none
CCN1C(=O)c2ccc(C(=O)O)cc2C1=O	none
Cc1ccsc1C(=O)OCc1nc2ccccc2c(=O)[nH]1	Autofluor counter 19317
O=C(NC12CC3CC(CC(C3)C1)C2)c1cccnc1	none
COC(=O)c1ccc2c(c1)NC(=O)C(N1CCCCC1)S2 (configuration not stated)	Autofluor counter 22781
CCCNC(=S)NNC(=O)c1cc(C2CC2)nc2ccccc12	none
C[C@@H]1COc2cc(N3CCC[C@@H]3CO)ccc2S(=O)(=O)N1	none
CC1CCN(C(=O)CN2C(=O)NC3(CCCCCC3)C2=O)CC1	none
CCc1cc(-c2n[nH]c(=S)n2C(C)c2ccccc2)cs1 (configuration not stated)	Autofluor counter 21656
COc1ccc(Cn2c(SCc3ccc(C)cc3)nc3cc(OC)c(OC)cc3c2=N)cc1Cl	Autofluor counter 16606
O=C1c2ccccc2C(=O)C12Cc1ccccc1N1CCN(c3ccccc3)CC12 (configuration not stated)	none
C=CCNC(=O)c1ccc(N(C)S(=O)(=O)c2ccc(OC)cc2)cc1	Autofluor counter 16765
COc1ccc(N2CCN(C(=O)COC(=O)c3nc(Cl)ccc3Cl)CC2)cc1	none
CCCCn1c(N)c(N(CC(C)C)C(=O)CC(NC(=O)c2ccccc2Cl)c2ccccc2)c(=O)[nH]c1=O (configuration not stated)	none
COc1ccccc1N1CCN(S(=O)(=O)c2ccccc2)CC1	Autofluor counter 19619
O=C(Nc1ccc(Cl)cc1)N1CCC(c2nc(-c3ccc(F)cc3)no2)CC1	Autofluor counter 24171
COc1nnc(-c2ccc(N3CCCCC3)c(NC(C)=O)c2)c2ccccc12	Autofluor counter 19145, BoNT A protease inconclusive
CC(C)(C)NC(=O)C1(C)CCC(=O)N1C1CCN(Cc2ccccc2)CC1 (configuration not stated)	none
COc1ccc(NC(=O)CSCc2cc(=O)n3c(C)csc3n2)cc1	none
COc1cccc(-c2nc(CS(=O)(=O)CC(=O)NCCCOC(C)C)c(C)o2)c1	Autofluor counter 21662, BoNT A protease inconclusive
N/C(=N\OC(=O)CCC1CCCCC1)c1cccnc1	Autofluor counter 21493
Cc1noc(C)c1C(=O)Nc1sc(C)c(-c2ccccc2)c1C#N	Autofluor counter 22924, BoNT A protease inconclusive
COC(=O)C1C(=O)C2=C(CC1C)NC(C)=C(C(=O)OCc1ccc(OC)cc1)C2c1ccc(C)o1 (configuration not stated)	none
COc1ccc(S(=O)(=O)N2CCN(c3ccccc3OC)CC2)cc1OC	BoNT-F LC inh inconclusive
OC(COc1cccc2ccccc12)CN1CCCC1 (configuration not stated)	none
CCn1cc([N+](=O)[O-])c(C(=O)N2CCOCC2)n1	none
CCc1nc(Nc2ccncc2)c2oc3ccccc3c2n1	Autofluor counter 20587
COC(=O)c1ccc(C(=O)OC)c(NC(=S)N2CCCC(CO)C2)c1 (configuration not stated)	none
CCc1ccc([C@@H]2C[C@H]3CN(Cc4ccccc4OC)C(=O)[C@]34CCCN24)cc1	Autofluor counter 24775
COC(=O)C1=C(C)n2nnnc2NC1c1cc2ccccc2o1 (configuration not stated)	Autofluor counter 17991, BoNT A protease inconclusive
C=CCn1c(CCNC(=O)c2cccs2)nnc1SCC(=O)c1ccc(Cl)cc1	Autofluor counter 23328
COCCNC(=O)C1(C)CCCN(C(=O)c2ccc(-c3ccccc3)cc2)C1 (configuration not stated)	none
COc1ccccc1-n1c(SCC(N)=O)nnc1-c1ccccc1	none
O=C(Nc1nccs1)Oc1ccccc1	Autofluor counter 20333, BoNT A protease inconclusive
C=CCn1c(CNC(=O)c2cccs2)nnc1SCC(=O)c1ccc(Br)cc1	Autofluor counter 23917
O=C(c1cccs1)N1CCN(CCc2ccccc2)CC1	Autofluor counter 21277
NC(=O)c1cccc(-c2ccnc3c2CC(C(=O)Nc2cccc(Oc4ccccc4)c2)O3)c1 (configuration not stated)	none
CCc1sc(C(=O)Nc2ccsc2C(=O)OC)cc1Br	Autofluor counter 16369
O=S1(=O)CC(N2CC=CC2)CN1C1CCCCC1 (configuration not stated)	none
COc1ccc(-c2csc(N(CCc3ccc(OC)c(OC)c3)C(=O)COc3ccccc3)n2)cc1	Autofluor counter 19913, BoNT A protease inconclusive
O=S(=O)(c1ccc(F)cc1)N1CCN(c2ccccc2)CC1	Autofluor counter 20200
Cn1c(NCc2ccco2)nc2ccccc21	Autofluor counter 17845, BoNT A protease inconclusive
COc1cccc(CNCCSc2nnnn2C)c1	none
CC(=NCC1CCCO1)c1c(O)n(C)c(=O)n(C)c1=O (configuration not stated)	Autofluor counter 20914
Cc1ccc(N=CC2=C(O)CC(c3ccco3)CC2=O)cc1 (configuration not stated)	Autofluor counter 17259
Cc1ccccc1-c1nnn(CC(=O)NCc2ccc3c(c2)OCO3)n1	Autofluor counter 21659
COc1ccc([C@H]2N[C@]3(CCCN(CC4CCCCC4)C3=O)[C@H]3C(=O)N(Cc4ccccc4)C(=O)[C@@H]23)cc1	none
Cc1cc(=O)[nH]c2cc(O)ccc12	none
CCOC(=O)CSc1cc(C)nc(NC(C)=O)n1	Autofluor counter 19697, BoNT A protease inconclusive
Cc1ccc(C(C(=O)NC2CCCCC2)N2CCCC2)cc1 (configuration not stated)	BoNT-F LC inh 35.5
COc1ccc(CCNC(=O)c2ccc(Cl)c(S(=O)(=O)N(C)c3ccccc3)c2)cc1	none
COc1ccc(C2CC(c3cccc([N+](=O)[O-])c3)=NN2/C(C)=C/C(C)=O)cc1 (configuration not stated)	Autofluor counter 54573, BoNT-F LC inh 77.0
CCOc1cc2[nH]c(=S)n(CCCN(CC)CC)c(=O)c2cc1OCC	none
COc1ccc(-c2nc(C#N)c(N3CCN(c4ccccc4)CC3)o2)cc1	none
CCCCCc1c(C)nc(NCc2ccccc2)[nH]c1=O	Autofluor counter 20180, BoNT A protease inconclusive
COC(=O)/C=c1/sc2n(c1=O)CCN=2	none
CC(Sc1nc2ccccc2[nH]1)C(=O)O (configuration not stated)	Autofluor counter 23428

Assay outcomes as filed in PubChem.
